Measured values: PubChem BioAssay AID540253 (National Center for Advancing Translational Sciences (NCATS), 2011)
Hit rate of the full screen: of about 340,000 compounds, about 240 (0.071%) were called active. Calls follow the shape of the full dose curve. The entries come from a sample that favours actives as a whole.

biological target: Snurportin-1 (Homo sapiens) + GTP-binding nuclear protein Ran (Homo sapiens) + Importin subunit beta-1 (Homo sapiens) (UniProt O95149+P62826+Q14974); test: qHTS Assay for Inhibitors of RanGTP induced Rango (Ran-regulated importin-beta cargo) - Importin beta complex dissociation; settings: Biochemical FRET Rango-importin beta; series mostly up to 46.1 µM; activity change, negative = inhibition: at the top concentration; also: nearly all actives have a fitted effect of over 45% in size; as to activity change, negative = inhibition: % of control where 0% means no effect
From the text: NIH Molecular Libraries Probe Production Centers Network [MLPCN] NIH Chemical Genomics Center [NCGC] MLPCN Grant: R03 MH090808-01A1 Assay Submitter (PI): Petr Kalab NCGC Assay Overview: The small GTPase Ran regulates transport of macromolecules between the nucleus and the cytoplasm (nuclear transport) and has important functions in mitotic spindle assembly, nuclear envelope (NE) formation and nuclear pore complex (NPC) assembly. RanGTP gradient is thought to promote spindle assembly by providing a spatial clue to microtubule nucleation and Aurora A activation. Because the localized release and binding of importin alpha cargos relays this spatial clue to SAFs, inhibitors of the Rango - importin beta complex can then be used in further understanding their role in cell cycle specifically in mitosis progression. […] Activation of Aurora A has been linked to different types of cancer and a number of Aurora kinase inhibitors are being developed as potential canter therapeutics; therefore, identified inhibitors of this complex could be developed into potential anti-mitotic probes for cancer treatment. Purified recombinant proteins Rango - importin beta and RanGTP-RCC1 stock premixes were provided by the assay submitter. The assay used a fluorescence resonance energy transfer (FRET) Rango biosensor that contains the IBB of human snurportin 1 flanked by yellow fluorescent protein (EYFP) at the amino terminus and cerulean CFP10 at the carboxy terminus. […] RanGTP binding to the complex (in the presence of RCC1) releases the Rango from the complex. The flexibility of the IBB in the freed Rango allows the donor - acceptor fluorophores to interact, resulting in a high FRET signal. Inhibitors will therefore be identified based on the ability to interfere with the FRET signal increase. DMSO treated and no RanGTP-RCC1 (buffer only) wells were used as negative and positive controls respectively. FRET readings were obtained at two time points. FRET reading prior to importin beta addition (pre-read) were used flag potential compound interference; FRET reading after importin beta addition (post-read) were used to identify inhibitors.
NCGC Assay Protocol Summary: Two and a half uL/well of Rango- importin beta premix solution (0.1 uM Rango, 0.25 uM importin beta, 1x PBS, 1mM DTT, 0.02% Tween-20, 0.1% BSA final concentrations) was dispensed into 1536-well assay plates (Greiner, solid black medium-binding plates) with Aurora Discovery BioRAPTR Flying Reagent Dispenser (FRD; Beckton-Dickenson). Compound solution (23 nL) was transferred to the assay plate using Kalypsys pin tool equipped with a 1536-pin tool and incubated at room temperature for 5 min followed by a FRET pre-read using the PerkinElmer Envision plate reader. Two and a half uL/well of RanGTP-RCC1 premix solution (0.6 uM Ran, 2mM GTP, 0.2 uM RCC1, 1x PBS, 1mM DTT, 0.02% Tween-20, 0.1% BSA final concentrations) were then added and incubated at room temperature giving a final reaction volume of 5uL. After 45min FRET post-read was obtained via the Envision plate reader using the same optics and settings as the pre-read (CFP/YFP optimized dual optical module D450/D505; excitation mirror CFP 430/24 nm; and emission filters CFP 486/10 nm and YFP 530/10 nm).
Potency is read from the fitted curve at half-maximal effect.

Row | SMILES | activity change, negative = inhibition | Potency
1 | NC(CSC1(c2ccccc2)c2ccccc2-c2ccccc21)C(=O)O (stereo not given) | 2.22% (inactive) | 
2 | c1ccc(C(=NNc2nc3ccccc3s2)c2ccccn2)cc1 | 2.54% (inactive) | 
3 | Cc1ccc(S(=O)(=O)n2oc(=O)c(C3CCCCC3)c2N)cc1 | -10.6% (inactive) | 
4 | C=C(C)CNC(=S)Nc1ccc(S(=O)(=O)Nc2cnc3ccccc3n2)cc1 | 23.2% (inactive) | 
5 | COC(=O)C1=C(C)N(c2ccc(Br)cc2)C(=O)/C1=C\c1ccco1 | -5.05% (inactive) | 
6 | CCOc1ccc(S(=O)(=O)N2CCN(C(=O)c3oc4ccccc4c3C)CC2)cc1 | 21% (inactive) | 
7 | CC(C)OC(=O)c1ccc(NCc2cc(O)ccc2O)cc1Cl | -14.8% (inactive) | 
8 | COc1ccc(NS(=O)(=O)c2ccc(N3CCOCC3)c(NC(=O)/C=C/C(=O)O)c2)cc1 | -3.29% (inactive) | 
9 | O=C1C2C3C=CC(C3)C2C(=O)N1c1ncc([N+](=O)[O-])s1 (stereo not given) | 2.52% (inactive) | 
10 | Oc1cccc(CCc2ccccn2)c1 | 2.99% (inactive) | 
11 | COC(=O)c1ccc(NCc2cc(O)ccc2O)cc1 | -7.48% (inactive) | 
12 | CCN(CC(=O)Nc1c(F)cccc1F)C(=O)Cc1cccs1 | -2.49% (inactive) | 
13 | CCN1C[C@@H]2[C@@H]3C(=O)N(C)C(=O)[C@@H]3[C@](C)(C1=O)N2C(=O)c1ccccc1 | -9.87% (inactive) | 
14 | O=C(O)C(c1cccs1)C1(O)CCCCC1 (stereo not given) | 10.6% (inactive) | 
15 | CCOc1ccc(CCNC(=O)COC(=O)C2CCN(S(=O)(=O)c3ccccc3)CC2)cc1OCC | -1.16% (inactive) | 
16 | COc1cccc(CC(=NO)c2cccc(OC)c2)c1 | -1.39% (inactive) | 
17 | O=c1[nH]c(=S)[nH]c(O)c1/C=C1\C=Nc2ccccc21 | -10% (inactive) | 
18 | COc1ccc(-c2ccc3c(c2)[C@@H]2C[C@H](N(C)S(=O)(=O)c4ccccc4)[C@H]([C@H](C)O)C(=O)N2CC3)cc1 | -9.19% (inactive) | 
19 | CC(=O)OC1CCC2C3CCC4=C(CC(F)C(=O)C4)C3CCC12C (stereo not given) | -8.28% (inactive) | 
20 | CC(NC(=O)c1ccccc1)C(=O)Nc1ccccc1 (stereo not given) | 2.79% (inactive) | 
21 | Cc1ccc(S(=O)(=O)N2CCN(C(=O)COC(=O)/C=C/c3cccc(Cl)c3)CC2)c(C)c1 | -18.9% (inactive) | 
22 | CCOC(=O)C1(C)NC(c2ccco2)C2C(=O)N(c3ccccc3)C(=O)C21 (stereo not given) | 1.12% (inactive) | 
23 | CCc1c(Nc2ccccc2C)nc(N)[nH]c1=O | -7.12% (inactive) | 
24 | Cc1cc([N+](=O)[O-])c(=O)[nH]c1C | 0.254% (inactive) | 
25 | CCCCN1CC(CO)Oc2cccc(F)c2S1(=O)=O (stereo not given) | -9.79% (inactive) | 
26 | Cn1c(N)cc(=O)n(C)c1=S | 7.4% (inactive) | 
27 | O=C(NN=Cc1ccccc1)c1ccccc1 | -1.55% (inactive) | 
28 | COc1ccc(NC(=O)/C(N=Nc2cccc(S(=O)(=O)Nc3ccc(SC(F)F)cc3)c2)=C(\C)O)cc1 | -19.4% (inactive) | 

Row | SMILES | activity change, negative = inhibition | Potency
29 | O=C(Cc1ccc(Cl)cc1)c1ccccc1 | -16.1% (inactive) | 
30 | NC(=O)c1ccc(N2CCCC2)nc1 | -10.8% (inactive) | 
31 | O=C(NN=CC=Cc1ccccc1)C(O)C(O)C(=O)NN=CC=Cc1ccccc1 (stereo not given) | -0.0781% (inactive) | 
32 | NN=C(NN=Cc1ccccc1)c1ccccc1 | -0.281% (inactive) | 
33 | CCCCN=C1N/C(=C\c2ccco2)C(=O)N1c1ccccc1 |  | 14.6 µM [inconclusive] (active)
34 | O=C(Nc1ccn(CCCNCc2ccc3[nH]ccc3c2)c(=O)n1)OCc1ccccc1 | -18% (inactive) | 
35 | S=C(Nc1ccccc1)Nc1ccc2ccccc2c1 | 11.2% (inactive) | 
36 | O=C1OC(Cc2ccccc2)C(c2ccccc2)C1=O (stereo not given) | 2.72% (inactive) | 
37 | O=S(=O)(Cc1ccc(Cl)cc1Cl)c1ccc(Cl)cc1 | 8.21% (inactive) | 
38 | O=C1OCC2=C1C(c1ccc(Cl)cc1)c1cc3c(cc1O2)OCO3 (stereo not given) | 5.14% (inactive) | 
39 | Cc1nc(N)sc1-c1ccccc1 | 12.3% (inactive) | 
40 | O=c1[nH]c2c(c(=O)n1-c1ccccc1)CCO2 | 28.5% (inactive) | 
41 | Oc1c(CN2CCOCC2)ccc(CN2CCOCC2)c1O | -11.4% (inactive) | 
42 | CC(=O)N1CCc2ccc(N)cc21 | 0.796% (inactive) | 
43 | O=C(O)c1ccccc1/C=N/Nc1ccc(S(=O)(=O)Nc2ccc(Cl)cc2)cc1[N+](=O)[O-] | -1.28% (inactive) | 
44 | NC(=O)c1ncn([C@@H]2O[C@H](CN=C3NS(=O)(=O)c4ccccc43)[C@@H](O)[C@H]2O)n1 | -11.1% (inactive) | 
45 | O=C(c1ccc2c(c1)C(=O)N(Cc1ccncc1)C2=O)N1CCN(S(=O)(=O)c2ccc(OC(F)(F)F)cc2)CC1 | 17.2% (inactive) | 
46 | OCCN1CCN(CCO)C1=S | -2.38% (inactive) | 
47 | Cc1cc(NC(=O)c2cc3ccccc3o2)no1 | -27% (inactive) | 
48 | O=C(CC1Sc2ccccc2NC1=O)NNc1ccc(Cl)c(Cl)c1 (stereo not given) | -9.85% (inactive) | 
49 | CCCCC(=O)NC(c1ccc(OC)c(OC)c1)c1ccc2cccnc2c1O (stereo not given) | 0.729% (inactive) | 
50 | C/C(=N\Nc1ccccc1)c1cccs1 | -12.4% (inactive) | 
51 | COc1cc(O)c2c(=O)c3c(O)c(O)ccc3oc2c1OC | 0.328% (inactive) | 
52 | COc1ccc(CC(=O)NC(C)c2ccc(Cl)c(Cl)c2)cc1S(=O)(=O)N1CCOCC1 (stereo not given) | -14.4% (inactive) | 
53 | COC(=O)Cc1c(C)c2ccc(OCC(=O)NCc3ccc4c(c3)OCO4)cc2oc1=O | -12.3% (inactive) | 
54 | O=C(Cc1ccc(S(=O)(=O)N2CCOCC2)s1)Nc1ccc(Br)c(C(F)(F)F)c1 | -10.6% (inactive) | 
55 | C=CCOC(=O)N1CCC2CC1c1cc(-c3ccc(OC)cc3)ccc12 (stereo not given) | 8.87% (inactive) | 
